Screens: PubChem BioAssay, National Center for Advancing Translational Sciences (NCATS)
Hits are enriched below; roughly 7% of the tested compounds scored in any of these assays.
JMJD2A Tudor inh – blocks the human JMJD2A Tudor domain | AlphaScreen JMJD2A-Tudor / H3K4me3 peptide binding | hit rate 4.4% among 390,000 | Potency, µM (doses to about 114 µM), for the others: top-dose activity change, negative = inhibition, most hits filed as inhibitors | AID 504339 | O75164; also: potency is read from the fitted curve at half-maximal effect; % is scaled to controls: 0 for no effect and ±100 for the full control effect; nearly all actives have a fitted effect of over 50% in size
PLK1 PBD inh – blocks phosphopeptide binding to human PLK1 polo-box domain | P53350 | Plk1 PBD binding of FITC phosphopeptide, fluorescence polarization | Potency, µM, for the others: max response, negative = inhibition, most hits filed as inhibitors | hit rate 2.8% among 360,000; also: potency is read from the fitted curve at half-maximal effect; series mostly up to about 57 µM; % is scaled to controls: 0 for no effect and ±100 for the full control effect; nearly all actives have a fitted effect of over 65% in size
HP1b binding inh – HP1-beta chromodomain-methylated histone interaction inhibition; P83916; AlphaScreen HP1-beta / biotin-H3K9me3 peptide binding; Potency, µM (top dose mostly 114 µM), for the others: at the top dose activity change, negative = inhibition, actives largely listed as inhibitors; hit rate 0.56% among 390,000; AID 540317; also: potency is read from the fitted curve at half-maximal effect; nearly all actives have a fitted effect of over 70% in size
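Compound inhibition of the preformed complex between 50 nM HP1-beta and 50 nM biotinylated H3K9me3 peptide was read by AlphaScreen. Buffer was PBS pH 7.4 with 0.01% Tween-20. Incubations ran 30 min at room temperature, with 10 ug/mL donor/acceptor beads.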
BAZ2B inh – inhibitors of human BAZ2B bromodomain. AlphaScreen BAZ2B-H3K14Ac peptide displacement. hit rate 4.4% among 360,000. AID 504333. Potency, µM (top dose mostly 114 µM), without a hit: at the top dose activity change, negative = inhibition, usual class: inhibitors. Q9UIF8; also: potency is read from the fitted curve at half-maximal effect; % is scaled to controls: 0 for no effect and ±100 for the full control effect; nearly all actives have a fitted effect of over 60% in size
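Protein-peptide AlphaScreen: BAZ2B 50 nM, b-H3K14Ac 50 nM, 1x PBS pH 7.4 + 0.01% Tween-20. Preincubation 30 min RT; cpd 30 min RT (top 110 uM); beads 20 min RT, light-protected.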
KAT2A inh – GCN5L2 (KAT2A) acetyltransferase inhibition; Q92830; GCN5L2 HAT assay, ThioGlo1 CoA-SH fluorescence; Potency, µM (highest dose often 58.9 µM), inactives show at the highest dose activity change, negative = inhibition, most hits filed as inhibitors; hit rate 0.21% among 390,000; AID 504327; also: potency is read from the fitted curve at half-maximal effect; % is scaled to controls: 0 for no effect and ±100 for the full control effect
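GCN5L2 (20nM final) in 50mM HEPES, 0.1mM EDTA pH 7.5, 0.01% Tween-20 was preincubated 15 min at room temperature with compound, then given ThioGlo1 (50uM), H3(1-25) peptide (75uM) and acetyl-CoA (70uM); CoA-thiol fluorescence (Ex340/Em540) was read at 0 and 20 min.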
PI5P4K alpha inh – blocks human PI5P4K alpha kinase activity; hit rate 1.2% among 330,000; max response, %; P48426; PI5P4Kalpha enzyme, ADP-Glo luminescence, 60 min; active compounds read low; active = max response of -50% or lower; inconclusive = between -30% and -50%; inactive = -30% or higher; also: value at the top dose of about 77 µM; % is scaled to controls: 0 for no effect and ±100 for the full control effect
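Reactions run in 0.038 M HEPES pH 7.4, 0.28 mM EGTA, 0.1% CHAPS and 5% DMSO, with PI5P4Kalpha, substrate, compound and 5 microM ATP final, one hour at room temperature. Readout is ADP-Glo luminescence.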
An asterisk follows results filed as active; [ ] = another dose, or the depositor's remark. Unless noted, calls follow the shape of the dose curve; as a rule, active = well fitted curve in the direction sought with a large enough effect; inconclusive = small, poorly fitted or top-dose-only effect, or another doubt; inactive = no such curve, though single readings can be large; an effect the other way counts as inactive or inconclusive.

Results for COc1ccc(CN2CCN(Cc3ccco3)CC2)c(OC)c1 ?
JMJD2A Tudor inh: 3.2µM*; PLK1 PBD inh: 5%; HP1b binding inh: inconclusive; BAZ2B inh: 40µM*; KAT2A inh: -1%; PI5P4K alpha inh: 10

How did CCN(CC)CCCNC(=S)N(Cc1cccnc1)Cc1cc2cc(C)ccc2[nH]c1=O do in these assays?
JMJD2A Tudor inh: -17%; PLK1 PBD inh: -14%; HP1b binding inh: 15%; BAZ2B inh: -17%; KAT2A inh: -13%; PI5P4K alpha inh: -9

How did Cc1cc(C)c(S(=O)(=O)/N=C2\C=C(Nc3ccc(C(=O)O)cc3)C(=O)c3ccccc32)c(C)c1 do in these assays?
JMJD2A Tudor inh: 32µM*; PLK1 PBD inh: inconclusive; HP1b binding inh: inconclusive; BAZ2B inh: 8.9µM*; KAT2A inh: -20%; PI5P4K alpha inh: -79*

How did CN(C)c1cccc(C(=O)NCc2ccccc2Cl)c1 do in these assays?
JMJD2A Tudor inh: inconclusive; PLK1 PBD inh: -11%; HP1b binding inh: -2%; BAZ2B inh: 50µM*; KAT2A inh: -6%; PI5P4K alpha inh: -2

Results for CCCCn1c(N)c(N(CCC(C)C)C(=O)c2cc(Cl)nc3ccccc23)c(=O)[nH]c1=O ?
JMJD2A Tudor inh: -24%; PLK1 PBD inh: -2%; HP1b binding inh: 6%; BAZ2B inh: 19%; KAT2A inh: 0%; PI5P4K alpha inh: 1

Results for Cc1ccn2c(c1)nc(=O)c1cc(S(=O)(=O)N3CCCCC3)c(Cl)cc12 ?
JMJD2A Tudor inh: -1%; HP1b binding inh: 42%; BAZ2B inh: -15%; KAT2A inh: -2%

How did Cc1ccc(-c2nn(-c3ccccc3)cc2CN(Cc2ccccc2)C(=O)c2ccco2)o1 do in these assays?
JMJD2A Tudor inh: 56µM*; PLK1 PBD inh: -30%; HP1b binding inh: -37%; BAZ2B inh: 32µM*; KAT2A inh: -9%; PI5P4K alpha inh: -2

Results for O=C(NCc1ccc2c(c1)CCN2C(=O)c1ccncc1)c1ccc(Cl)cc1 ?
JMJD2A Tudor inh: -17%; HP1b binding inh: 19%; BAZ2B inh: -9%; KAT2A inh: -7%

What do the screens show for `C=CCc1ccccc1OCC(O)CN1CCN(c2ccc(OC)cc2)CC1` (stereo not drawn)?
JMJD2A Tudor inh: 18µM*; PLK1 PBD inh: -3%; HP1b binding inh: inconclusive; BAZ2B inh: 50µM*; KAT2A inh: -7%; PI5P4K alpha inh: 0

Results for CCOC(=O)c1c(NC(=O)CCC(=O)N(CC)CC)sc2c1CC(C)(C)OC2 ?
JMJD2A Tudor inh: -8%[11.4 µM]; PLK1 PBD inh: -19%; HP1b binding inh: 68%; BAZ2B inh: -2%; KAT2A inh: -1%; PI5P4K alpha inh: 1

Results for COc1cc(NS(=O)(=O)c2ccc(-c3ccc(=O)[nH]n3)o2)cc(OC)c1OC ?
JMJD2A Tudor inh: -10%; PLK1 PBD inh: -7%; HP1b binding inh: 28%; BAZ2B inh: -16%; KAT2A inh: -2%; PI5P4K alpha inh: -5

Results for Cn1cc(Br)c(C(=O)n2cc(Br)cn2)n1 ?
JMJD2A Tudor inh: inconclusive; PLK1 PBD inh: 17µM*; HP1b binding inh: -12%; BAZ2B inh: -19%; KAT2A inh: 1%; PI5P4K alpha inh: -20

Results for O=C(C[n+]1ccccc1)N/N=C/c1cc(Br)ccc1O ?
JMJD2A Tudor inh: 22µM*; PLK1 PBD inh: 4%; HP1b binding inh: 38%; BAZ2B inh: 10µM*; KAT2A inh: 19%; PI5P4K alpha inh: 16

Results for NC(=S)N=Nc1ccc(NN=C(N)N)cc1 ?
JMJD2A Tudor inh: 11µM*; PLK1 PBD inh: 3.8µM*; HP1b binding inh: 4µM*; BAZ2B inh: 40µM*; KAT2A inh: inconclusive; PI5P4K alpha inh: -84*

Results for Cc1ccc(N2CC(C(=O)Nc3ccc(N(C)C)cc3)CC2=O)cc1C (stereo not drawn) ?
JMJD2A Tudor inh: 56µM*; PLK1 PBD inh: 0%; HP1b binding inh: -6%; BAZ2B inh: inconclusive; KAT2A inh: -23%; PI5P4K alpha inh: -6

How did O=C1c2ccccc2C2=Nc3ccccc3SC(c3cccc(F)c3)C12 (stereo not drawn) do in these assays?
JMJD2A Tudor inh: 22µM*; PLK1 PBD inh: -3%; HP1b binding inh: 28µM*; BAZ2B inh: 28µM*; KAT2A inh: -7%; PI5P4K alpha inh: -9

How did O=S(=O)(Nc1cc(S(=O)(=O)N2CCOCC2)ccc1NCC1CCCO1)c1ccccc1 (stereo not drawn) do in these assays?
JMJD2A Tudor inh: -18%; PLK1 PBD inh: -1%; HP1b binding inh: 19%; BAZ2B inh: 4%; KAT2A inh: 0%; PI5P4K alpha inh: -2

How did O=C(COc1cc(F)ccc1[N+](=O)[O-])Nc1ccc(N2CCCCC2)cc1 do in these assays?
JMJD2A Tudor inh: 40µM*; PLK1 PBD inh: -1%; HP1b binding inh: inconclusive; BAZ2B inh: 32µM*; KAT2A inh: 2%; PI5P4K alpha inh: 7

What do the screens show for `O=c1c2ccccc2ncn1-c1ccc(Cl)cc1Cl`?
JMJD2A Tudor inh: -6%; PLK1 PBD inh: -2%; HP1b binding inh: 33%; BAZ2B inh: 1%; KAT2A inh: -7%; PI5P4K alpha inh: 7

What do the screens show for `Cc1ccc(S(=O)(=O)N2CCOCC2)cc1NC(=O)COC(=O)C1CCC1`?
PLK1 PBD inh: 1%; PI5P4K alpha inh: 1

What do the screens show for `CCN(CC)CCC(c1ccc(N(C)C)cc1)c1c(OC)cc(OC)c2c1OC(=O)CC2c1ccc(N(C)C)cc1` (stereo not drawn)?
JMJD2A Tudor inh: 13µM*; HP1b binding inh: 14µM*

What do the screens show for `O=C(NCC(=O)N(c1cccnc1)C(C(=O)NC1CCCC1)c1cccs1)c1cccs1` (stereo not drawn)?
JMJD2A Tudor inh: -4%; PLK1 PBD inh: 0%; HP1b binding inh: 29%; BAZ2B inh: -39%; KAT2A inh: 11%; PI5P4K alpha inh: -6

What do the screens show for `O=C(O)c1ccc2c(c1)C(=O)N([C@H](Cc1ccc(O)c(O)c1)C(=O)O)C2=O`?
JMJD2A Tudor inh: 89µM*; BAZ2B inh: inconclusive; KAT2A inh: 1%

How did C=CC[C@H](CC(=O)N(CCO)Cc1ccccc1)C(=O)N[C@@H](COC(=O)[C@@H](CC=C)Cc1ccc(F)cc1)Cc1c[nH]c2ccccc12 do in these assays?
JMJD2A Tudor inh: inconclusive; PLK1 PBD inh: -10%; HP1b binding inh: -14%; KAT2A inh: -17%; PI5P4K alpha inh: 3

Results for Cc1ccccc1NC(=O)CN1CCN(C)CC1 ?
JMJD2A Tudor inh: 3.2µM*; PLK1 PBD inh: 4%; HP1b binding inh: 28µM*; BAZ2B inh: 28µM*; KAT2A inh: 43%; PI5P4K alpha inh: 1

How did Cc1cccc(Nc2nnc(SCC(=O)c3c(N)n(C4CC4)c(=O)[nH]c3=O)s2)c1 do in these assays?
JMJD2A Tudor inh: -4%; PLK1 PBD inh: -6%; HP1b binding inh: 38%; BAZ2B inh: 15%; KAT2A inh: 0%; PI5P4K alpha inh: -3

How did COCCNC(=O)CN1CCC(NC(=O)c2ccco2)CC1 do in these assays?
JMJD2A Tudor inh: -4%; PLK1 PBD inh: -12%; HP1b binding inh: 24%[57 µM]; BAZ2B inh: -27%; KAT2A inh: 1%; PI5P4K alpha inh: -11
